Source: PubChem BioAssay (NCATS)
Records with an inconclusive call do not appear. Calls of active or inactive are those of the source. The call rests on the fitted dose curve; in most records, active means well fitted inhibition curve with a large enough effect; inconclusive means small, poorly fitted or top-dose-only effect; inactive means flat fitted curve, though single readings scatter.

Test system: not listed separately
Assay: qHTS Assay for Lipid Storage Modulators (AID 1519)
Conditions: Drosophila S3 cells, BODIPY lipid droplet/cell ratio, laser cytometry; measured here: lipid channel max response; cells loaded with oleic acid
How it was run: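 Cells seeded at 5,000 per well were treated with compounds over a concentration series and loaded with oleic acid (400 uM, as added). Lipid droplet fluorescence (488 nm excitation, 500-530 nm channel) was read by laser-scanning cytometry and normalized to 20 uM Triacsin C.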
Compound `Cc1noc(C)c1-c1ccc2ncnc(NC3CCNCC3)c2c1` has a max response of 2.68%.
`CCNc1ncc2nc(C)c(=O)n(C)c2n1` gave a max response of 26.7%.
Work on `COc1ccc(CNc2ncncc2-c2cccnc2)c(OC)c1` yielded a max response of 22.7%.
Work on `COc1ccc(-n2c(=O)cnc3cnc(N4CCOCC4)nc32)cc1` yielded a max response of 8.45%.
In the case of `Fc1ccc(Nc2ncncc2-c2ccoc2)cc1`, the max response is reported as 12.6%.
`Cn1c(=O)cnc2cnc(OCc3ccccc3)nc21` gave a max response of 26%.
`COc1cccc(Nc2ncc3nc(C)c(=O)n(CCc4ccccc4)c3n2)c1` gave a max response of -13.8%.
In the case of `COc1ccc2[nH]cc(CCNc3ncncc3-c3c(C)noc3C)c2c1`, the max response is reported as 18.3%.
Compound `Cc1noc(C)c1-c1cc(Nc2ccccc2)ncn1` has a max response of 17.9%.
With `COc1ccc(Oc2ncc3ncc(=O)n(C)c3n2)cc1` the max response was 14.1%.
`COCCNc1cc(-c2ccccc2C)ncn1` showed a max response of 8.94%.
For `CS(=O)(=O)Nc1cccc(-c2cncnc2Nc2ccc(F)cc2)c1`, the max response was 26.3%.
For `c1ccc2c(NC3CCNCC3)nc(-c3ccoc3)nc2c1`, the max response was 2.41%.
With `c1csc(CNc2cc(-c3ccoc3)ncn2)c1` the max response was 29.6%.
Work on `COc1ccc(CNc2cc(-c3ccoc3)ncn2)c(OC)c1` yielded a max response of 38.7%.
`O=c1cnc2cnc(Nc3ccccc3)nc2n1Cc1ccc(F)cc1` gave a max response of 14.4%.
In the case of `Fc1ccc(Nc2ccnc(-c3ccoc3)n2)cc1`, the max response is reported as 17.6%.
With `COc1ccccc1-c1cc(NCc2ccccc2)ncn1` the max response was 10.5%.
Compound `N#Cc1cccc(-c2cncnc2NCc2cccs2)c1` has a max response of 18.5%.
For `CNc1cc(-c2c(C)noc2C)ncn1`, the max response was 27.2%.

Molecular target: Dual specificity protein kinase CLK4 (Homo sapiens) (UniProt Q9HAZ1)
Sequence (Q9HAZ1 whole entry, looked up): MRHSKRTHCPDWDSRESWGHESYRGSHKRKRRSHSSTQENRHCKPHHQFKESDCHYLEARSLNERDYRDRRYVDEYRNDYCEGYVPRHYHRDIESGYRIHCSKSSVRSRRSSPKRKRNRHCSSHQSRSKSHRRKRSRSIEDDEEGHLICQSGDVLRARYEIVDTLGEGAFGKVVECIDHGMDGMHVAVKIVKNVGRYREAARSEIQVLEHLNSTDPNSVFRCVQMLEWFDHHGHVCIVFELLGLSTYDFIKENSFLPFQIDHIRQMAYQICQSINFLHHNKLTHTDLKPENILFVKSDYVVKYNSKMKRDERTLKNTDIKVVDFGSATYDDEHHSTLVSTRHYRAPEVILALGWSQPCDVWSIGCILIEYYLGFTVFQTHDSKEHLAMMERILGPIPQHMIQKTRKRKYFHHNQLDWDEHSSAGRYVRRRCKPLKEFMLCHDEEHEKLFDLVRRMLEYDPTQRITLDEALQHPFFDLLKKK
Assay: qHTS Assay for Inhibitors of CDC-like Kinase 4 (Kinase-Glo Assay) (AID 1770); further: nearly all actives have a fitted effect of over 65% in size; further: potency means the concentration at half of the fitted maximal effect; on activity, negative = inhibition: on the % scale 0 is the no-effect control and ±100 the full control effect
Conditions: recombinant Clk4, Kinase-Glo ATP depletion luminescence; series mostly up to 66.7 µM; activity, negative = inhibition: at the top concentration
How it was run: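 Clk4 25 nM, RS peptide 100 uM, ATP 1 uM, pH 7.5 Tris, 10 mM MgCl2, 2.5 mM DTT; 4.5 h RT; ATP depletion read by Kinase-Glo luminescence.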
For `N#Cc1cccc(-c2nc3cnc(N4CCOCC4)nc3n(C3CC3)c2=O)c1`, the “activity, negative = inhibition” value was -25.8% (inactive).
With `CCNc1ncc2nc(-c3cc(F)cc(F)c3)c(=O)n(C)c2n1` the “activity, negative = inhibition” value was -23.2% (inactive).
In the case of `COc1cccc(-c2cncnc2N(C)Cc2ccco2)c1`, the “activity, negative = inhibition” value is reported as -22.2% (inactive).
In the case of `Cc1cnc(CNc2ncncc2-c2cccc(C#N)c2)cn1`, the Potency is reported as 28.2 µM (active).
In the case of `COc1ccc(-n2c(=O)cnc3cnc(N4CCOCC4)nc32)cc1`, the Potency is reported as 28.2 µM (active).
For `COCCNc1cc(-c2ccccc2C)ncn1`, the Potency was 12.6 µM (active).

Molecular target: Dual specificity protein kinase CLK4 (Homo sapiens) (UniProt Q9HAZ1)
Assay: qHTS Assay for Inhibitors of CDC-like Kinase 4 (ADP-Glo Assay) (AID 1771); further: nearly all actives have a fitted effect of over 70% in size; further: potency means the concentration at half of the fitted maximal effect; on activity change, negative = inhibition: on the % scale 0 is the no-effect control and ±100 the full control effect
Conditions: recombinant CLK4, ADP-Glo luminescence; series mostly up to 80 µM; activity change, negative = inhibition: at the top concentration
How it was run: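 25 nM Clk4, 100 uM RS peptide, 1 uM ATP (final); 2 mM MgCl2, 0.5 mM EGTA, 2.5 mM DTT, 0.01% Triton X-100; 1 hr RT. ADP-Glo readout: ATP depletion 45 min, conversion/luciferase 30 min, luminescence.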
With `CCNc1ncc2nc(-c3cc(F)cc(F)c3)c(=O)n(C[C@H]3CCCO3)c2n1` the “activity change, negative = inhibition” value was -28.7% (inactive).
For `COc1ccccc1-c1ccc2ncnc(NC3CCNCC3)c2c1`, the “activity change, negative = inhibition” value was -21% (inactive).
In the case of `CCNc1ncc2nc(C)c(=O)n(Cc3ccc(F)cc3)c2n1`, the Potency is reported as 15.8 µM (active).
With `Cc1nc2cnc(Nc3ccccc3)nc2n(C2CC2)c1=O` the Potency was 6.31 µM (active).
For `CCNc1ncc2nc(-c3cn(C)c4ccccc34)c(=O)n(-c3ccc(OC)cc3)c2n1`, the “activity change, negative = inhibition” value was -26.7% (inactive).
With `CN(C)C(=O)c1ccc(-c2cncnc2N2CCNCC2)cc1` the “activity change, negative = inhibition” value was 1.22% (inactive).
For `Cc1noc(C)c1-c1ccc2ncnc(NC3CCNCC3)c2c1`, the Potency was 25.1 µM (active).
For `Fc1ccc(Nc2ncncc2-c2ccoc2)cc1`, the Potency was 10 µM (active).
With `Cn1c(=O)cnc2cnc(OCc3ccccc3)nc21` the Potency was 20 µM (active).
In the case of `COc1cccc(Nc2ncc3nc(C)c(=O)n(CCc4ccccc4)c3n2)c1`, the Potency is reported as 7.08 µM (active).
With `CS(=O)(=O)Nc1cccc(-c2cncnc2Nc2ccc(F)cc2)c1` the Potency was 31.6 µM (active).
In the case of `c1ccc2c(NC3CCNCC3)nc(-c3ccoc3)nc2c1`, the “activity change, negative = inhibition” value is reported as -27.6% (inactive).
In the case of `c1csc(CNc2cc(-c3ccoc3)ncn2)c1`, the Potency is reported as 35.5 µM (active).
With `Fc1ccc(Nc2ccnc(-c3ccoc3)n2)cc1` the “activity change, negative = inhibition” value was -22.8% (inactive).

Molecular target: Dual specificity protein kinase CLK4 (Homo sapiens) (UniProt Q9HAZ1)
Assay: qHTS Assay for Inhibitors of CDC-like Kinase 4 (ADP-FP Assay) (AID 1795);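 further: recombinant human CLK4 phosphorylating RS repeat peptide at 1 µM ATP; on the % scale 0 is the no-effect control and ±100 the full control effect; nearly all actives have a fitted effect of over 60% in size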
Conditions: Transcreener ADP fluorescence polarization; series mostly up to 50 µM; activity change, negative = inhibition: at the top concentration
How it was run: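 Kinase activity was followed as ADP output, converted from fluorescence polarization with a calibration curve. Reactions ran one hour at low ATP (1 uM) with RS peptide substrate.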
With `N#Cc1cccc(-c2nc3cnc(N4CCOCC4)nc3n(C3CC3)c2=O)c1` the “activity change, negative = inhibition” value was 78.1% (inactive).
For `CCNc1ncc2nc(-c3cc(F)cc(F)c3)c(=O)n(C)c2n1`, the “activity change, negative = inhibition” value was -1.15% (inactive).
With `CC(=O)NCCNc1ccnc(-c2ccccc2C(F)(F)F)n1` the “activity change, negative = inhibition” value was -7.04% (inactive).
With `CCNc1ncc2nc(-c3cc(F)cc(F)c3)c(=O)n(C[C@H]3CCCO3)c2n1` the “activity change, negative = inhibition” value was 3.91% (inactive).
With `COc1ccccc1-c1ccc2ncnc(NC3CCNCC3)c2c1` the “activity change, negative = inhibition” value was -3.37% (inactive).
With `O=c1cnc2cnc(N3CCOCC3)nc2n1C1CC1` the “activity change, negative = inhibition” value was -5.28% (inactive).
In the case of `CCNc1ncc2nc(C)c(=O)n(-c3ccc(OC)cc3)c2n1`, the “activity change, negative = inhibition” value is reported as -18.2% (inactive).
In the case of `CCNc1ncc2nc(C)c(=O)n(Cc3cccs3)c2n1`, the “activity change, negative = inhibition” value is reported as -18.7% (inactive).
For `Cn1c(=O)c(-c2cccs2)nc2cncnc21`, the “activity change, negative = inhibition” value was -9.09% (inactive).
For `CN(C)c1ncc2ncc(=O)n(C3CC3)c2n1`, the “activity change, negative = inhibition” value was -25.2% (inactive).
For `CCNc1ncc2nc(C)c(=O)n(Cc3ccc(F)cc3)c2n1`, the “activity change, negative = inhibition” value was -1.2% (inactive).
For `CN(C)C(=O)c1ccc(-c2nc(NC3CCNCC3)c3ccccc3n2)cc1`, the “activity change, negative = inhibition” value was -28.9% (inactive).
For `COc1ccccc1CNc1ncncc1-c1cccnc1`, the “activity change, negative = inhibition” value was -20% (inactive).
With `COc1cccc(Nc2ncc3nc(C)c(=O)n(C)c3n2)c1` the “activity change, negative = inhibition” value was -8.81% (inactive).
For `CCNc1ncc2nc(C)c(=O)n(C3CC3)c2n1`, the “activity change, negative = inhibition” value was -24.1% (inactive).
In the case of `CCNc1ncc2nc(-c3cn(C)c4ccccc34)c(=O)n(-c3ccc(OC)cc3)c2n1`, the “activity change, negative = inhibition” value is reported as -6.36% (inactive).
For `CN(C)C(=O)c1ccc(-c2cncnc2N2CCNCC2)cc1`, the “activity change, negative = inhibition” value was -3.6% (inactive).
For `CCNc1ncc2nc(C)c(=O)n(C)c2n1`, the “activity change, negative = inhibition” value was -19.3% (inactive).
With `COc1ccc(CNc2ncncc2-c2cccnc2)c(OC)c1` the “activity change, negative = inhibition” value was -0.478% (inactive).
For `COc1ccc2[nH]cc(CCNc3ncncc3-c3c(C)noc3C)c2c1`, the “activity change, negative = inhibition” value was -10.5% (inactive).
For `Cc1noc(C)c1-c1cc(Nc2ccccc2)ncn1`, the “activity change, negative = inhibition” value was -13% (inactive).
For `COc1ccc(Oc2ncc3ncc(=O)n(C)c3n2)cc1`, the “activity change, negative = inhibition” value was -4.13% (inactive).
For `CS(=O)(=O)Nc1cccc(-c2cncnc2Nc2ccc(F)cc2)c1`, the “activity change, negative = inhibition” value was -23.8% (inactive).
For `c1csc(CNc2cc(-c3ccoc3)ncn2)c1`, the “activity change, negative = inhibition” value was -24.5% (inactive).
In the case of `COc1ccc(CNc2cc(-c3ccoc3)ncn2)c(OC)c1`, the “activity change, negative = inhibition” value is reported as 12.8% (inactive).
For `O=c1cnc2cnc(Nc3ccccc3)nc2n1Cc1ccc(F)cc1`, the “activity change, negative = inhibition” value was -15.8% (inactive).
For `COc1ccccc1-c1cc(NCc2ccccc2)ncn1`, the “activity change, negative = inhibition” value was -21.6% (inactive).
For `N#Cc1cccc(-c2cncnc2NCc2cccs2)c1`, the “activity change, negative = inhibition” value was -24.3% (inactive).
With `CNc1cc(-c2c(C)noc2C)ncn1` the “activity change, negative = inhibition” value was -14.5% (inactive).
